Data published in the supplement of paper PMC12645437, “Orthogonal IMiD-Degron Pairs Induce Selective Protein Degradation in Cells” (ACS Chemical Biology, 2025).
Over roughly 8,300 sequences, “log2 fold change of degron read counts, EGFP-low vs EGFP+ sorted cells (limma voom), compound-induced degradation” has its median near -1.1; the highest 2% begin near 3.2. For the sample, the highest values were picked, then their nearest neighbours and some sequences at random.

Molecular target: T1, CRBN, Q96SW2
T1 chain: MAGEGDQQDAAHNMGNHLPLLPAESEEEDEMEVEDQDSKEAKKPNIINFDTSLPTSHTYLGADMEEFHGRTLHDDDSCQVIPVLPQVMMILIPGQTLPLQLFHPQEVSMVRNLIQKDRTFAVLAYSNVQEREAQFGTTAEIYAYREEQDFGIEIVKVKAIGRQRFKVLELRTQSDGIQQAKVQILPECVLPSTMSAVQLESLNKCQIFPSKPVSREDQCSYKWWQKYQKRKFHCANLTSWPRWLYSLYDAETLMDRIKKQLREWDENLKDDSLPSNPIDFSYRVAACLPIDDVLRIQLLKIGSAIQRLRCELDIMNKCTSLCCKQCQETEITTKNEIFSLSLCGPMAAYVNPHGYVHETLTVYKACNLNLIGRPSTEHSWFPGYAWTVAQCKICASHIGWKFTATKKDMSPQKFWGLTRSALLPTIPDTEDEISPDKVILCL
Assay: log2 fold change of degron read counts, EGFP-low vs EGFP+ sorted cells (limma voom), compound-induced degradation; higher = more compound-induced degradation of the degron-EGFP fusion; degrons are variants of IKZF1/3 zinc finger 2; compound dose not given here
Details: Jurkat, 18 h
Procedure: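 Pooled library of 8380 IKZF3 ZF2 degron mutants (positions 146-167 varied within the IKZF3 130-189 degron; only the varied core is printed, flanks not printed) fused to EGFP with IRES-mCherry, lentivirally expressed in Jurkat cells. mCherry+ cells were treated with one IMiD compound for 18 h (dose not stated) and FACS-sorted into EGFP-low and EGFP+ populations. Degron sequences were counted by NGS, and log2FC (EGFP-low vs EGFP+) was estimated by limma voom over 3 biological replicates.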

[1] = compound: compound 19 (5-tert-butyl-thalidomide)
[2] = compound: compound 22 (5-morpholino-thalidomide)
[3] = compound: compound 33 (diphenyl IMiD analogue)
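Further: pooled lentiviral library of zinc finger degron-EGFP fusions in mCherry-positive Jurkat cells, FACS-sorted after compound exposure, with degron abundance counted by next-generation sequencing.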

Sequence: FDCDICGAAFTQKGNLLRHIKL [46F_47D_49D_50I_52G_53A_54A_55F_67L_, Q9UKT9]
- log2 fold change of degron read counts [1]: 0.561
- log2 fold change of degron read counts [2]: -1.32
- log2 fold change of degron read counts [3]: -1.46
- log2 fold change of degron read counts (compound: thalidomide): -0.827

Sequence: FRCEICGHVFTQKGNLLRHIKL [46F_47R_49E_50I_52G_53H_54V_55F_67L_, Q9UKT9]
- log2 fold change of degron read counts [1]: -2.92
- log2 fold change of degron read counts [2]: -3.64
- log2 fold change of degron read counts [3]: -1.71
- log2 fold change of degron read counts (compound: thalidomide): -2.21

Sequence: FMCNVCGAAFTQKGNLLRHIKL [46F_47M_49N_50V_52G_53A_54A_55F_67L_, Q9UKT9]
- log2 fold change of degron read counts [1]: -1.07
- log2 fold change of degron read counts [2]: -0.0279
- log2 fold change of degron read counts [3]: 2
- log2 fold change of degron read counts (compound: thalidomide): 0.272

Sequence: FTCEVCGAGFTQKGNLLRHIKL [46F_47T_49E_50V_52G_53A_54G_55F_67L_, Q9UKT9]
- log2 fold change of degron read counts [1]: 2.39
- log2 fold change of degron read counts [2]: 2.34
- log2 fold change of degron read counts [3]: 2.42
- log2 fold change of degron read counts (compound: thalidomide): 2.32

Sequence: FNCDVCGAFFTQKGNLLRHIKL [46F_47N_49D_50V_52G_53A_54F_55F_67L_, Q9UKT9]
- log2 fold change of degron read counts [1]: -1.57
- log2 fold change of degron read counts [2]: -2.42
- log2 fold change of degron read counts [3]: -1.91
- log2 fold change of degron read counts (compound: thalidomide): -2.42

Sequence: LDCNQCGFCCTQKGNLLRHIKL [46L_47D_49N_50Q_52G_53F_54C_55C_67L_, Q9UKT9]
- log2 fold change of degron read counts [1]: -2.36
- log2 fold change of degron read counts [2]: -3.41
- log2 fold change of degron read counts [3]: -2.85
- log2 fold change of degron read counts (compound: thalidomide): -2.58

Sequence: FTCEICGAWFTQKGNLLRHIKL [46F_47T_49E_50I_52G_53A_54W_55F_67L_, Q9UKT9]
- log2 fold change of degron read counts [1]: -0.788
- log2 fold change of degron read counts [2]: -0.479
- log2 fold change of degron read counts [3]: 1.12
- log2 fold change of degron read counts (compound: thalidomide): 1.04

Sequence: FRCSVCGHLFTQKGNLLRHIKL [46F_47R_49S_50V_52G_53H_54L_55F_67L_, Q9UKT9]
- log2 fold change of degron read counts [1]: -2.53
- log2 fold change of degron read counts [2]: -3.16
- log2 fold change of degron read counts [3]: -2.34
- log2 fold change of degron read counts (compound: thalidomide): -2.39

Sequence: LYCNQCGFQCTQKGNLLRHIKL [46L_47Y_49N_50Q_52G_53F_54Q_55C_67L_, Q9UKT9]
- log2 fold change of degron read counts [1]: -1.36
- log2 fold change of degron read counts [2]: -0.758
- log2 fold change of degron read counts [3]: -1.33
- log2 fold change of degron read counts (compound: thalidomide): -2.14

Sequence: LWCPICGFECTQKGNLLRHIKL [46L_47W_49P_50I_52G_53F_54E_55C_67L_, Q9UKT9]
- log2 fold change of degron read counts [1]: 2.12
- log2 fold change of degron read counts [2]: 2.64
- log2 fold change of degron read counts [3]: 2.17
- log2 fold change of degron read counts (compound: thalidomide): 0.382

Sequence: LQCPICGFGCTQKGNLLRHIKL [46L_47Q_49P_50I_52G_53F_54G_55C_67L_, Q9UKT9]
- log2 fold change of degron read counts [1]: 2.46
- log2 fold change of degron read counts [2]: 2.07
- log2 fold change of degron read counts [3]: 1.63
- log2 fold change of degron read counts (compound: thalidomide): 3.23

Sequence: LQCPICGFWCTQKGNLLRHIKL [46L_47Q_49P_50I_52G_53F_54W_55C_67L_, Q9UKT9]
- log2 fold change of degron read counts [1]: 0.033
- log2 fold change of degron read counts [2]: 0.594
- log2 fold change of degron read counts [3]: 1.15
- log2 fold change of degron read counts (compound: thalidomide): 2.58

Sequence: LWCPICGFSCTQKGNLLRHIKL [46L_47W_49P_50I_52G_53F_54S_55C_67L_, Q9UKT9]
- log2 fold change of degron read counts [1]: 3.31
- log2 fold change of degron read counts [2]: 3.57
- log2 fold change of degron read counts [3]: 2.84
- log2 fold change of degron read counts (compound: thalidomide): 2.33

Sequence: LQCPICGFSCTQKGNLLRHIKL [46L_47Q_49P_50I_52G_53F_54S_55C_67L_, Q9UKT9]
- log2 fold change of degron read counts [1]: 2.67
- log2 fold change of degron read counts [2]: 2.76
- log2 fold change of degron read counts [3]: 2.41
- log2 fold change of degron read counts (compound: thalidomide): 3.53

Sequence: LTCPICGFSCTQKGNLLRHIKL [46L_47T_49P_50I_52G_53F_54S_55C_67L_, Q9UKT9]
- log2 fold change of degron read counts [1]: 2.51
- log2 fold change of degron read counts [2]: 3.37
- log2 fold change of degron read counts [3]: 2.87
- log2 fold change of degron read counts (compound: thalidomide): 3.49

Sequence: LYCPICGFSCTQKGNLLRHIKL [46L_47Y_49P_50I_52G_53F_54S_55C_67L_, Q9UKT9]
- log2 fold change of degron read counts [1]: 3.73
- log2 fold change of degron read counts [2]: 3.72
- log2 fold change of degron read counts [3]: 3.09
- log2 fold change of degron read counts (compound: thalidomide): 2.7

Sequence: LTCPICGFECTQKGNLLRHIKL [46L_47T_49P_50I_52G_53F_54E_55C_67L_, Q9UKT9]
- log2 fold change of degron read counts [1]: 0.6
- log2 fold change of degron read counts [2]: 1.64
- log2 fold change of degron read counts [3]: 1.55
- log2 fold change of degron read counts (compound: thalidomide): 2.4

Sequence: LYCPICGFECTQKGNLLRHIKL [46L_47Y_49P_50I_52G_53F_54E_55C_67L_, Q9UKT9]
- log2 fold change of degron read counts [1]: 2.78
- log2 fold change of degron read counts [2]: 2.56
- log2 fold change of degron read counts [3]: 2.08
- log2 fold change of degron read counts (compound: thalidomide): 0.736
